Screens from PubChem.
The sample as a whole holds a higher share of hits than the screen did.
ROCK2 blocker = blocks human Rho kinase 2 activity | O75116 | purified ROCK2, Kinase-Glo ATP depletion luminescence | inhibition, % at 6 µM | 60,000 tested, 0.35% active;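 active = inhibition above the screen-wide mean inhibition plus 3 SD, cut at about 18% in these data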;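 also: plate controls were DMSO wells for no effect and Y-27632 control wells after no-enzyme background subtraction for full effect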
PKA inh = blocks human protein kinase A activity. PKA Kemptide phosphorylation, Kinase-Glo ATP luminescence. inhibition, % at 6 µM. 65,000 tested, 0.1% active. AID 524;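 active = inhibition above the screen-wide mean inhibition plus 3 SD, cut at about 21% in these data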
hDAT+cocaine = human DAT dopamine uptake with cocaine, either direction; LLC-PK1 hDAT cells, [14C]-dopamine uptake with cocaine IC80; actives deviate in either direction; B-score at 10 µM; 110,000 tested, 1.3% active;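 active = Z score or B-score, a plate-position-corrected score, falls beyond the plate's 99.7% confidence bounds, in either direction; inactive = both scores lie inside the 99.7% bounds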;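 also: scored against the spread of the other compound wells on the same plate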
D1 mod = allosterically modulates the human D1 dopamine receptor. P21728. HEK293 D1, CRE-luciferase, dopamine EC30 potentiation; actives deviate in either direction. B-score at 10 µM. 58,000 tested, 5.9% active. AID 641;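 active = luminescence count or its row- and column-corrected plate score outside the 99.7% band of the plate's sample wells, on either side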
* marks the source's active call; other numbers are inactive results.

What do the screens show for `Cc1ccc(S(=O)(=O)c2cc3c(=O)n4cccc(C)c4nc3n(Cc3ccco3)c2=N)cc1C`?
ROCK2 blocker: 5; PKA inh: 5; D1 mod: 1.6

How did CCOC(=O)c1cc(C#N)c(Oc2ccccc2OC)nc1-c1ccccc1 do in these assays?
hDAT+cocaine: -0.35

How did COc1ccc(C)cc1NC(=O)C(=O)NCc1ccncc1 do in these assays?
hDAT+cocaine: 0.3

How did CCN(CC)S(=O)(=O)c1ccc(Br)c(OC)c1 do in these assays?
ROCK2 blocker: 1; PKA inh: -2; hDAT+cocaine: -0.7

Results for Cc1ccc(OCCn2cc(Br)c(=O)[nH]c2=O)cc1 ?
hDAT+cocaine: -0.49

Results for O=C(CCCn1c(=O)[nH]c2ccccc2c1=O)N1CCN(c2ccccn2)CC1 ?
ROCK2 blocker: 0; PKA inh: 6; D1 mod: -0.76

How did O=C(Cn1nnc2ccccc21)NCc1ccccc1 do in these assays?
ROCK2 blocker: -3; PKA inh: -4; hDAT+cocaine: -8.5*; D1 mod: -2.1

How did CC(C)(C)C(=O)NCCCc1nc2ccccc2n1CCCOc1ccc(Cl)cc1 do in these assays?
hDAT+cocaine: 3.4*

What do the screens show for `O=C(Nc1ccc(N2CCCCC2)cc1)c1ccccc1`?
ROCK2 blocker: -10; PKA inh: -10; hDAT+cocaine: -0.19; D1 mod: -4.8*

Results for COC(=O)C1=C(C)NC(=O)C1(NS(=O)(=O)c1ccc(NC(C)=O)cc1)C(F)(F)F (stereo not given) ?
hDAT+cocaine: -0.022

How did CCCC1=C(C(=O)OCC)C(c2cc(Cl)cc(OC)c2OCc2ccccc2)NC(=O)N1 (stereo not given) do in these assays?
hDAT+cocaine: 0.056

What do the screens show for `COc1ccccc1C(=O)Nc1ncc2c(n1)CC(c1ccco1)CC2=O` (stereo not given)?
ROCK2 blocker: 4; PKA inh: 5; hDAT+cocaine: -3.8*; D1 mod: 0.47

Results for O=C(COc1ccccc1)Nc1nnc(-c2ccc(Cl)s2)o1 ?
ROCK2 blocker: 1; PKA inh: 2; hDAT+cocaine: -0.47; D1 mod: 0.0058

What do the screens show for `O=C(OCc1cc(=O)n2c(n1)sc1ccccc12)c1ccc2c(=O)n3c(nc2c1)CCC3`?
ROCK2 blocker: 2; PKA inh: 2; hDAT+cocaine: -0.42; D1 mod: 4.2*

How did O=S(=O)(NC1CCCCC1NCc1ccco1)c1ccc(Cl)cc1 (stereo not given) do in these assays?
ROCK2 blocker: 4; PKA inh: 10; hDAT+cocaine: -1.4; D1 mod: -2.3*

How did O=C(CC(c1ccccc1)c1ccccc1O)NCCN1CCOCC1 (stereo not given) do in these assays?
PKA inh: -5; hDAT+cocaine: -7.8*; D1 mod: 0.025

Results for COC(C[C@H]1O[C@H]1[C@@H](O)[C@@H](C)OCc1ccccc1)OC ?
hDAT+cocaine: 0.51

What do the screens show for `O=C(C1CC1)N1CCc2cc(Br)cc(S(=O)(=O)N3CCCCCC3)c21`?
PKA inh: 4; hDAT+cocaine: 6*

Results for O=C(Nc1cccc(-c2cn3cccnc3n2)c1)c1ccco1 ?
PKA inh: 4; hDAT+cocaine: 2.4; D1 mod: -4*

What do the screens show for `COc1ccc(OC)c(S(=O)(=O)N2CCC(C(=O)N3CCN(Cc4ccccc4)CC3)CC2)c1`?
ROCK2 blocker: 2; PKA inh: 6; hDAT+cocaine: -0.55; D1 mod: -5.1*

What do the screens show for `COc1ccc(-c2cc3nc(C)cc(N)n3n2)cc1`?
hDAT+cocaine: -8.4*

Results for O=C(O)CNC(=O)c1ccc(S(=O)(=O)N2CCOCC2)cc1 ?
hDAT+cocaine: 0.0072

How did COC1=C(N)C(=O)c2nc(-c3nc(C(=O)O)c(C)c(-c4ccc(OC)c(OC)c4O)c3N)ccc2C1=O do in these assays?
hDAT+cocaine: -4.1*

Results for Cc1nn2cc(-c3ccc(-c4ccccc4)cc3)nc2s1 ?
ROCK2 blocker: 4; PKA inh: 3; hDAT+cocaine: 0.98; D1 mod: -4*

Results for CC(C)(C)CN1C(N)=NC[C@H]1Cc1ccc(O)cc1 ?
hDAT+cocaine: 0.89

How did Cn1cnc2c(sc3nc(N4CCOCC4)c4c(c32)CC(C)(C)OC4)c1=O do in these assays?
ROCK2 blocker: -2; PKA inh: -6; D1 mod: 3.6*

Results for Cc1ccc2cc(C#N)c(NCc3ccco3)nc2c1 ?
ROCK2 blocker: -7; PKA inh: -13; hDAT+cocaine: 2.3; D1 mod: 6.7*

What do the screens show for `N=c1c2c(n(Cc3ccccc3)c3c1CCC3)CCC2`?
ROCK2 blocker: 1; PKA inh: 10; hDAT+cocaine: -4.2*; D1 mod: -1.9

How did C=CCn1c(=NC(=O)CN2C(=O)CCC2=O)sc2cccc(OC)c21 do in these assays?
hDAT+cocaine: -0.11

Results for CCC1=C(OC(=O)N(CC)CC)N2C(=O)OC(=NCC3CC3)[C@]2(Cc2ccccc2)[C@H]2C1=CC[C@H]1C(=O)NC(=O)[C@H]12 ?
hDAT+cocaine: -0.43
